Several values for one entry are separate records, joined by “and”; a condition that tells them apart may be missing. Identical values can stand only once. Activity calls are given as the source filed them.
Assays:
[1] = compounds binding Alexa647 anti-His antibody – biochemical, small-molecule microarray, 635 nm fluorescence, artefact control for SMM control protein annotation, primary screen (AID 1128); details: higher = more signal;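 note: score merges feature fluorescence with signal-to-noise for each printed compound spot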
[2] = system: Human papillomavirus type 1a E7 protein (residues 1-88); assay: HPV1a E7 small-molecule binders, primary screen, biochemical, small-molecule microarray, residues 1-88, 635 nm (AID 1129); details: small-molecule microarray binding, fluorescence 635 nm; higher = more signal
[3] = biological target: Focal adhesion kinase 1 (Homo sapiens) (UniProt Q05397); assay: PTK2 protein binding on printed compound slides – biochemical, small-molecule microarray, 635/667 nm fluorescence, BSA, DTT, primary screen (AID 1130); details: 635 nm fluorescence, higher = more signal;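 note: composite of spot emission at 667 nm and signal to noise over triplicate slides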
Sequence of Focal adhesion kinase 1 (Homo sapiens) (Q05397 whole entry, looked up): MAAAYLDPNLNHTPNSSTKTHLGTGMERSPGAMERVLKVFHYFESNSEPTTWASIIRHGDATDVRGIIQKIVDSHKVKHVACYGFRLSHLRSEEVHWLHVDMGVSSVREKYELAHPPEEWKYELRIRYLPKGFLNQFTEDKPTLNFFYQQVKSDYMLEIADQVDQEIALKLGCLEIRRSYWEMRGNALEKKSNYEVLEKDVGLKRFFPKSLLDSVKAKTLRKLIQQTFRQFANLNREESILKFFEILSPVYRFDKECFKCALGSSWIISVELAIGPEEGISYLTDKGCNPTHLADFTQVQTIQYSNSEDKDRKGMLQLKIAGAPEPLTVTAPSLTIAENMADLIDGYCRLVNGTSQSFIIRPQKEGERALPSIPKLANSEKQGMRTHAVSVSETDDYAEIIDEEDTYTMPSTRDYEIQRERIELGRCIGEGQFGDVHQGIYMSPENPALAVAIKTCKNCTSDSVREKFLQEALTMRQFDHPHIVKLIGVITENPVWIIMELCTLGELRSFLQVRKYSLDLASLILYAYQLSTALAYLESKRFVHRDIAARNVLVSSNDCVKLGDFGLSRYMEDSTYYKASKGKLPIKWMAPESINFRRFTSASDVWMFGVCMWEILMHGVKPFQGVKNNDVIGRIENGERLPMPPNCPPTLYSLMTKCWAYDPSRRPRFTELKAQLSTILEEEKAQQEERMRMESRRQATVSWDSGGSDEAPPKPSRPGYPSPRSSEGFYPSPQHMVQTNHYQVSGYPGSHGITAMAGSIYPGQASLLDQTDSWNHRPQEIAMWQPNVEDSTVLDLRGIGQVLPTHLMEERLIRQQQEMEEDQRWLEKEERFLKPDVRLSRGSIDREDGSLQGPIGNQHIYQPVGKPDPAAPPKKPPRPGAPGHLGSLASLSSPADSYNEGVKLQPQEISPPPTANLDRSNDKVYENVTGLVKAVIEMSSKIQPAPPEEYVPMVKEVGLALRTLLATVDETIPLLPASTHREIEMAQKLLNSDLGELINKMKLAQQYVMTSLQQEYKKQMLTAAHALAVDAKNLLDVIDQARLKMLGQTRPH

[4] = system: Fibrinogen (Alexa647-labelled); assay: Alexa647-fibrinogen binding to printed small molecules – biochemical, small-molecule microarray, 635/667 nm fluorescence, artefact control for SMM control-protein annotation, profiling panel (AID 1131); details: fibrinogen-A647 binding fluorescence, higher = more signal;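 note: z-score merges 667 nm fluorescence with per-spot signal-to-noise over triplicate slides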
[5] = biological target: Follistatin (Homo sapiens) (UniProt P19883); assay: FST protein binding to printed compounds – biochemical, small-molecule microarray, 635/667 nm fluorescence, primary screen (AID 1132); details: 635 nm fluorescence, higher = more signal
Sequence of Follistatin (Homo sapiens) (P19883 whole entry, looked up): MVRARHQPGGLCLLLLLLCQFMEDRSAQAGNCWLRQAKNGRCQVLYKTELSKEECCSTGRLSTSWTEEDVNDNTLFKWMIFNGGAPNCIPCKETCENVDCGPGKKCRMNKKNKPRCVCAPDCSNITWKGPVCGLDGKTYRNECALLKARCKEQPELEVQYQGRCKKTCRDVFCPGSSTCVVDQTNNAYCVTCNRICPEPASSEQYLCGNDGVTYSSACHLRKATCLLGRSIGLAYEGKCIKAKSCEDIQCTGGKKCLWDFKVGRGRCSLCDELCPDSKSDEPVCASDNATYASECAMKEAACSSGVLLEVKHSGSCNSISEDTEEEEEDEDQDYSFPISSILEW

[6] = biological target: Fibroblast growth factor 2 (Homo sapiens) (UniProt P09038); assay: basic fibroblast growth factor binding to printed compounds – biochemical, small-molecule microarray, 635/667 nm fluorescence, primary screen (AID 1133); details: FGF2, fluorescence 635/667, higher = more signal
Sequence of Fibroblast growth factor 2 (Homo sapiens) (P09038 whole entry, looked up): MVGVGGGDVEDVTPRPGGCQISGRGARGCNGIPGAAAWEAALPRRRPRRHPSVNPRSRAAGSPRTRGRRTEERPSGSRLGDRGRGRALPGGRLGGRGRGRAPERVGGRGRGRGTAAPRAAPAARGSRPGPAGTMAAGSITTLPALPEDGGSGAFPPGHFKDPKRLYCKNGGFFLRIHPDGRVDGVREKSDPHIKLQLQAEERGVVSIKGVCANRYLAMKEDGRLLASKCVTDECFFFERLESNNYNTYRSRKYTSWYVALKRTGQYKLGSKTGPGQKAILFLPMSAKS

[7] = JC-1 mitochondrial potential readout, lung cancer cells – cell-based, A549, JC-1 fluorescence, basal, 24 h, 100 nL, profiling panel (AID 1138); details: higher = more signal;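 note: A549 lung adenocarcinoma cells under basal conditions with no added stimulus; test concentration not given here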
[8] = system: Lefty1; assay: Lefty1 protein binding to printed compounds – biochemical, small-molecule microarray, 635/667 nm fluorescence, primary screen (AID 1139); details: fluorescence 635/667, higher = more signal
[9] = system: wheat germ agglutinin (Triticum aestivum), Alexa647-labelled; assay: Alexa647-WGA lectin binding to printed small molecules – biochemical, small-molecule microarray, 635/667 nm fluorescence, artefact control for SMM control-protein annotation, profiling panel (AID 1140); details: WGA-A647 binding, 635 nm fluorescence, higher = more signal;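 note: score merges 667 nm feature emission with signal to noise over triplicate slides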
[10] = biological target: Luciferin 4-monooxygenase (Photinus pyralis) (UniProt P08659); assay: inhibition of purified Photinus pyralis luciferase – biochemical, luminescence, purified enzyme, 2006 set, primary screen (AID 1141); details: purified firefly luciferase, SteadyGlo luminescence, 30 min; higher = more signal, called active from +8 up or from −8 down unless noted;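 note: cell-free assay with purified firefly luciferase at 100 ng per well in PBS; test concentration not given here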
Sequence of Luciferin 4-monooxygenase (Photinus pyralis) (P08659 whole entry, looked up): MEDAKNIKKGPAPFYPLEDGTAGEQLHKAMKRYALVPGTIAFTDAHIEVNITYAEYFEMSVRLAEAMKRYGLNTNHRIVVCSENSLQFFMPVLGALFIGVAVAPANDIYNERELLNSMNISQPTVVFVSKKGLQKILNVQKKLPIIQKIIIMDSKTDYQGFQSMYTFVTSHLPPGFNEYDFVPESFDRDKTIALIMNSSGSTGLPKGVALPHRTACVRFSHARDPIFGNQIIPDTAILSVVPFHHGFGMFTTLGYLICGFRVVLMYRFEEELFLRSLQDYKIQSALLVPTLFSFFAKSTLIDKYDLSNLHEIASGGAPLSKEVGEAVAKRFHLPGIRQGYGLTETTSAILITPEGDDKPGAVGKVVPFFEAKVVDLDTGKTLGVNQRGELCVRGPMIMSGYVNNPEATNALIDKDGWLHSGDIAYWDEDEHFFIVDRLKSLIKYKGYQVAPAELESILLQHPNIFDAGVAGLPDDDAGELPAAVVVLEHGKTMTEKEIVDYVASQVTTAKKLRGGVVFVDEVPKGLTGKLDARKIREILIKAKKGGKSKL

SMILES	composite z-score [1]	composite z-score [2]	composite z-score [3]	composite z-score [4]	composite z-score [5]	composite z-score [6]	z-score [7]	composite z-score [8]	composite z-score [9]	z-score [10]
CCCc1cc2c(n1Cc1ccco1)C(C)C1CN(C(=O)c3ccccc3)C(C)(C(=O)OC)C21 (stereo not given)	1.7	0.806	0.307	0.717	1.13	-0.0321	-0.0794	0.494	1.29	-7.6 (inactive)
C[C@@H]1OC=C2[C@@H](O)[C@H]3O[C@H]3C(=O)[C@]23[C@H]1[C@H]1C2=C([C@@H](O)[C@H]4O[C@H]4C2=O)[C@@H]3O[C@@H]1C	-0.317	-0.556	-0.171	-0.559	0.0982	0.0979	0.774	0.277	-0.351	-0.563 (inactive)
O=P(c1ccccc1)(c1ccccc1)N1CC2(CC2)CC(O)(c2ccccc2)C1 (stereo not given)	1.11	0.805	1.26	0.77	-0.541	-0.955	0.542	-1.17	0.546	2.44 (inactive)
CCOC(=O)[C@H]1CC=C2C(=O)Oc3ccc(Br)cc3[C@@H]21	0.819	1.27	1.87	0.474	-1.1	-1.3	-0.896	-1.66	-0.0424	0.936 (inactive)
OCc1ccc(C2=CC(C3CC3)N(Cc3sc4ccccc4c3Cl)CC2)cc1 (stereo not given)	2.28	1.17	0.257	0.483	1.06	0.867	0.941	0.853	0.42	-1.57 (inactive)
CCc1cc2c(nc1CC)CCN(CCC(C)=NOC)C2	3.12	0.422	-0.128	-0.15	1.24	0.294	0.268	0.861	-0.141	-0.773 (inactive)
CCOC(=O)[C@H]1CC=C2C(=O)Oc3ccccc3[C@@H]21	2.35	-0.268	0.374	-0.192	-0.628	-0.903	-0.955	-0.54	-0.351	1.32 (inactive)
CCCC[C@@H]1C[C@H]1[C@@H](NP(=O)(c1ccccc1)c1ccccc1)c1ccc(Cl)cc1	1.23	-0.212	0.343	-0.741	-1.38	-0.748	0.179	-1.83	0.319	0.183 (inactive)
CN1CCC(c2ccc(CO)cc2)=CC1C1CC1 (stereo not given)	-0.192	-0.855	0.363	-0.0825	0.231	0.0573	0.319	0.85	-0.0579	-0.866 (inactive)
C[C@@H]1Cc2c(cnc3c2CN(C)CC3)CO1	-0.528	-0.336	0.391	-0.383	0.783	0.664	0.0621	1.27	-0.23	-0.345 (inactive)
COc1cc2c(cc1O)C(C)N(C)CC2 (stereo not given)	-0.0259	-1.17	-0.45	-0.227	-0.114	0.0683	0.599	-0.692	0.0591	-1.06 (inactive)
C=C(CC1(C(C)NP(=O)(c2ccccc2)c2ccccc2)CC1)c1ccccc1 (stereo not given)	2.95	1.25	0.788	0.94	0.3	-0.34	-0.147	0.0368	0.501	2.67 (inactive)
CCCc1cc2c(n1Cc1cccc(Cl)c1)C(C)C1CN(C(=O)c3ccccc3)C(C)(C(=O)OC)C21 (stereo not given)	2.37	1.23	1.16	0.989	-0.264	-1.1	1.95	-0.763	1.44	0.566 (inactive)
COC(=O)[C@@]1(Cc2ccccc2)[C@H]2c3cc(C(=O)N(C)C)[nH]c3C[C@H]2CN1C(=O)c1ccccc1	0.523	-1.26	-0.206	-0.0736	-0.426	-0.387	0.825	-1.29	-0.09	2.27 (inactive)
COC(=O)C1(C)C=C2C(=C(C)C(=O)C2C)CN1 (stereo not given)	0.207	0.111	0.885	-1.52	-0.0995	-0.755	-1.82	-0.868	-0.0605	2.34 (inactive)
COc1cc2c(cc1O)C=[N+](C)CC2	1.02	-0.662	-0.0048	-1.32	0.469	1.17	1.28	0.495	-0.252	-0.556 (inactive)

SMILES	composite z-score [1]	composite z-score [2]	composite z-score [3]	composite z-score [4]	composite z-score [5]	composite z-score [6]	z-score [7]	composite z-score [8]	composite z-score [9]	z-score [10]
COC(=O)[C@@]1(Cc2ccc(F)cc2)[C@H]2c3cc(C(=O)N(C)C)[nH]c3C[C@H]2CN1C(=O)c1ccccc1	1.8	0.733	0.745	0.817	-0.252	-0.0573	0.843	-0.855	0.186	-0.0137 [setting not given] (inactive)
C[C@H]1O[C@H]2C3=C(C(=O)[C@@H]4O[C@@H]4[C@@H]3O)[C@@H]1[C@@H]1[C@@H](C)OC=C3[C@@H](O)[C@H]4O[C@H]4C(=O)[C@]312	-0.652	-0.539	-0.27	-0.727	-0.72	-0.0771	0.344	-0.235	0.202	-1.61 (inactive)
COC(=O)[C@@]1(Cc2ccccc2)[C@H]2c3cc(C(=O)N(C)C)n(C)c3C[C@H]2CN1C(=O)c1ccccc1	1.18	0.898	0.144	0.84	-0.21	0.125	-0.0935	-0.627	0.668	1.59 (inactive)
C=C(CC1(CNP(=O)(c2ccccc2)c2ccccc2)CC1)c1ccccc1	0.679	0.626	0.0728	0.126	-0.274	-0.639	1.23	-0.742	0.11	2.19 (inactive)
CN1CCC(c2ccc(CO)cc2)=CC1c1cccs1 (stereo not given)	0.399	-0.668	0.903	-0.28	0.699	0.0576	0.389	1.35	0.244	-1.16 (inactive)
COC(=O)NCC=Cc1nc(CCC=CC(=O)O[C@H]2CC3CC(=O)O[C@@H](C=CCC(C)C)C[C@@H]4CC[C@H](C)[C@@H](C[C@@H](OC)C[C@H](C2)O3)O4)co1	-0.106	-1.42	-0.422	-1.2	-0.822	-0.43	1.88	-0.422	-0.777	-0.0363 (inactive)
CCCC=C(CCC)[C@@H](NP(=O)(c1ccccc1)c1ccccc1)c1ccccc1	0.0583	1.03	0.206	0.819	0.139	0.407	1.23	0.169	0.207	1.19 (inactive)
c1ccc(-c2cc3c(nc2-c2ccccc2)CCNC3)cc1	-0.0778	-0.716	-0.0306	0.357	-0.444	0.0533	0.631	0.0391	0.326	-0.13 (inactive)
COC(=O)[C@H]1[C@@H](O)[C@@]2(O)c3c(OC)cc(OC)cc3O[C@@]2(c2ccc(OC)cc2)[C@@H]1c1ccccc1	0.287	0.741	0.153	0.323	0.53	0.4	0.862	0.614	0.0623	-1.13 (inactive)
CCCc1cc2c(n1CCO)C(C)C1CN(C(=O)c3ccccc3)C(C)(C(=O)OC)C21 (stereo not given)	2.55	1.14	1.42	0.64	-0.315	-0.634	0.9	-0.875	1.25	1.54 (inactive)
CCCc1cc2c(n1Cc1ccc(C)cc1)C(C)C1CN(C(=O)c3ccccc3)C(C)(C(=O)OC)C21 (stereo not given)	2.14	1.06	1.29	0.889	0.66	0.578	1.14	-0.544	0.833	-1.17 (inactive)
COC(=O)[C@H]1C(=O)c2ccccc2O[C@@](C(=O)OC)(c2ccccc2)[C@@H]1c1ccccc1	-0.34	-1.34	0.0173	-1.75	-0.245	-0.105	-0.778	-0.0506	-0.738	0.164 (inactive)
COC(=O)[C@H]1[C@H](c2ccccc2)C(=O)[C@]2(O)c3ccccc3O[C@@]12c1ccccc1	-0.179	0.382	0.227	0.826	0.402	0.186	0.866	0.266	0.167	-1.9 (inactive)
CN1CCc2nc(CO)c(CO)cc2C1	1.08	0.635	0.11	0.291	0.398	0.576	1.02	0.263	-0.0298	-0.529 (inactive)
OCc1ccc(C2=CC(c3cccs3)N(Cc3cccc(OC(F)(F)F)c3)CC2)cc1 (stereo not given)	2.04	-0.38	0.147	-0.365	0.663	0.108	0.944	0.704	0.173	-1.26 (inactive)
CC1N(P(=O)(c2ccccc2)c2ccccc2)CC(O)(c2ccccc2)CC12CC2 (stereo not given)	1.12 and 1.33	0.773 and 0.537	1.39 and 0.264	-0.817 and 0.653	-1.07 and -0.0739	-1.02 and -0.642	0.158 and 0.776	-1.48 and -1.47	-0.322 and 0.637	2.42 (inactive) and 2.44 (inactive)
